Reference: PubChem BioAssay (NCATS)
Results filed as inconclusive are left out. Where a call stands in place of a potency, no number is given. The source made the active and inactive calls. The call rests on the fitted dose curve; in most records, active means well fitted curve in the direction sought with a large enough effect; inconclusive means small, poorly fitted or top-dose-only effect, or another doubt; inactive means no such curve, though single readings can be large; an effect the other way counts as inactive or inconclusive.

Columns and labels:
[1] = qHTS assay to identify small molecule inhibitors of chordoma cells - UCH-1 (AID 1259355); further: nearly all actives have a fitted effect of over 55% in size; on potency: series mostly up to about 46 µM
Procedure, shortened: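 800 cells/well, overnight attach; compounds pinned at 15 concs, then auranofin/camptothecin/doxorubicin/rubitecan/topotecan combo added; 48hr 37 C, 5% CO2; CellTiter-Glo, 30min RT, luminescence.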

[2] = qHTS assay to identify small molecule inhibitors of chordoma cells - UCH-2 (AID 1259356)
Potency means the concentration at half of the fitted maximal effect.

Structure (SMILES) | Potency [1] | Potency [2]
CCCCCCCCCCCC(=O)N(CCO)CCO | inactive | inactive
CC(CCc1ccc(O)cc1)NCC(O)c1ccc(O)cc1 (stereo unspecified) | inactive | inactive
C=C1C(CCl)(CCl)C2(Cl)C(Cl)C(Cl)C1(Cl)C2(Cl)Cl (stereo unspecified) | inactive | inactive
C=C1CC[C@H](O)CC1=C/C=C1\CCC[C@]2(C)[C@@H]([C@H](C)CC[C@@H](O)C(C)(C)O)CC[C@@H]12 | inactive | inactive
COc1ccc2c(c1)N(C[C@H](C)CN(C)C)c1ccccc1S2 | inactive | inactive
COC(=O)c1ccccc1O | inactive | inactive
O=S(=O)(O)CCCS(=O)(=O)O | inactive | inactive
O=C1CC[C@@H](C(=O)N[C@H]2C[C@@H]2c2ccccc2)N1 | inactive | –
CC(C)CCCCCCc1ccc(O)cc1 | inactive | inactive
CCCCO | inactive | –
CN(C)CCOc1ccc(/C(=C(/CCCl)c2ccccc2)c2ccccc2)cc1 | inactive | inactive
O=[N+]([O-])c1c(Cl)cccc1-c1c[nH]cc1Cl | inactive | inactive
CCOC(=O)C1=C(COCCN)NC(C)=C(C(=O)OC)C1c1ccccc1Cl (stereo unspecified) | inactive | inactive
Cc1c(Cl)cccc1Nc1ncccc1C(=O)O | inactive | inactive
CC[C@@H]1/C=C(\C)C[C@H](C)C[C@H](OC)[C@H]2O[C@@](O)(C(=O)C(=O)N3CCCC[C@H]3C(=O)O[C@H](/C(C)=C/[C@@H]3CC[C@@H](Cl)[C@H](OC)C3)[C@H](C)[C@@H](O)CC1=O)[C@H](C)C[C@@H]2OC | inactive | inactive
C[C@H]1O[C@@H](O[C@H]2[C@@H](O)C[C@H](O[C@H]3[C@@H](O)C[C@H](O[C@H]4CC[C@@]5(C)[C@H](CC[C@@H]6[C@@H]5C[C@@H](O)[C@]5(C)[C@@H](C7=CC(=O)OC7)CC[C@]65O)C4)O[C@@H]3C)O[C@@H]2C)C[C@H](O)[C@@H]1O | 0.355 µM (active) | 0.116 µM (active)
O=C(CCCN1CCC(C(=O)c2ccc(F)cc2)CC1)c1ccc(F)cc1 | inactive | inactive
CC(=O)Nc1ccc(OC(=O)c2ccccc2O)cc1 | inactive | –
NC(=S)NS(=O)(=O)c1ccc(N)cc1 | inactive | inactive
CCC(C)[C@@H](N)C(=O)O (stereo partly specified) | inactive | inactive

Structure (SMILES) | Potency [1] | Potency [2]
CCCCCCCCCCCCCCCCOCCOCCOCCOCCOCCOCCOCCOCCOCCOCCOCCOCCOCCOCCOCCOCCOCCOCCOCCOCCO | 35.5 µM (active) | –
CO[C@@]1(NC(=O)C2SC(=C(C(N)=O)C(=O)O)S2)C(=O)N2C(C(=O)O)=C(CSc3nnnn3C)CS[C@@H]21 (stereo partly specified) | inactive | inactive
OCCN1CCN(CC/C=C2/c3ccccc3Sc3ccc(Cl)cc32)CC1 | inactive | inactive
N=C(N)n1cccn1 | inactive | inactive
CC(CC=O)CCCC(C)(C)O (stereo unspecified) | inactive | inactive
O=c1n(CC2CO2)c(=O)n(CC2CO2)c(=O)n1CC1CO1 (stereo unspecified) | inactive | inactive
CCSc1ccc2c(c1)N(CCCN1CCN(C)CC1)c1ccccc1S2 | inactive | inactive
CS(=O)(=O)c1ccc([C@@H](O)[C@@H](COC(=O)CN)NC(=O)C(Cl)Cl)cc1 | inactive | inactive
O=C(OC1C[C@@H]2CC3C[C@H](C1)N2CC3=O)c1c[nH]c2ccccc12 (stereo partly specified) | inactive | inactive
CC(C)(O/N=C(\C(=O)N[C@@H]1C(=O)N2C(C(=O)[O-])=C(C[n+]3ccccc3)CS[C@H]12)c1csc(N)n1)C(=O)O | inactive | –
CCC(Cc1c(I)cc(I)c(O)c1I)C(=O)O (stereo unspecified) | inactive | inactive
CC(=O)[C@H]1CC[C@H]2[C@@H]3C=CC4=CC(=O)CC[C@@]4(C)[C@H]3CC[C@]12C | inactive | –
CO[C@H]1C[C@@H]2CC[C@@H](C)[C@@](O)(O2)C(=O)C(=O)N2CCCC[C@H]2C(=O)O[C@H]([C@H](C)C[C@@H]2CC[C@@H](OC(=O)C(C)(CO)CO)[C@H](OC)C2)CC(=O)[C@H](C)/C=C(\C)[C@@H](O)[C@@H](OC)C(=O)[C@H](C)C[C@H](C)/C=C/C=C/C=C/1C | inactive | inactive
O=C(O)CN(CC(=O)O)CC1=CC2C(=CC1=O)Oc1cc(O)c(CN(CC(=O)O)CC(=O)O)cc1C21OC(=O)c2ccccc21 (stereo unspecified) | inactive | inactive
CCN(CC)CCCC(C)Nc1cc(/C=C/c2ccccc2Cl)nc2cc(Cl)ccc12 (stereo unspecified) | inactive | inactive
CCCCCCOC(=O)c1cccnc1 | inactive | –
OCCOCCOCCO | inactive | inactive
CN(C)c1ccc(C(=C2C=CC(=[N+](C)C)C=C2)c2c(O)c(S(=O)(=O)[O-])cc3cc(S(=O)(=O)O)ccc23)cc1 | 14.1 µM (active) | 20.6 µM (active)
S=C1SCN(Cc2ccccc2)CN1Cc1ccccc1 | inactive | inactive
